For 97 molecules, inhibition results are on record in PubChem BioAssay AID778 (Sanford-Burnham Center for Chemical Genomics, 2007).

Hit rate of the full screen: of about 96,000 compounds, about 20,000 (21%) were called active. The list is a sample of the results. Unmarked numbers belong to inactive results.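 The calls were made as follows: active = CYP2C19 inhibition above a set limit at 5 µM in the primary screen (cut at about 50% in these data); inactive = the rest.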

In this experiment the target is Cytochrome P450 2C19 (Homo sapiens) (UniProt P33261). Kind of experiment: blockers of cytochrome P450 2C19 activity – biochemical, luminescence, ADME assay, primary screen (AID 778).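 Also: plate controls were negative control wells for no effect and 2.5 mM tranylcypromine positive control for full effect.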 To be noted: CYP2C19 Supersomes, luciferin-H EGE luminescence, 30 min; at 5 µM; stronger effect = higher value.
Cytochrome P450 2C19 (Homo sapiens), sequence (P33261 whole entry, looked up): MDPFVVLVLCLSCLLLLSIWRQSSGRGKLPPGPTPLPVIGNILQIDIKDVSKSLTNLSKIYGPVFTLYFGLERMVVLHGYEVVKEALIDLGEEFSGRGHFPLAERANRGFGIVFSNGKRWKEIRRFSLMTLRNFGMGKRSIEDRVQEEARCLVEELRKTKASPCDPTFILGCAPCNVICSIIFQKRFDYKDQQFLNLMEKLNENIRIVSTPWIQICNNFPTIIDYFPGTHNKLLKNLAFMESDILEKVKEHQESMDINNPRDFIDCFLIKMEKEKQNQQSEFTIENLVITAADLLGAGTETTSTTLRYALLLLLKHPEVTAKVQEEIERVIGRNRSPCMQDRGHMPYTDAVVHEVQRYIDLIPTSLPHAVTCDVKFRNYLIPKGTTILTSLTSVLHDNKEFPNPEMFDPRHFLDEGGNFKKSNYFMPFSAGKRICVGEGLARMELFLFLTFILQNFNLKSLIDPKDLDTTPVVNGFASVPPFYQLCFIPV
The term inhibition denotes the change of the read-out against control, counted positive when it falls. `Oc1ccc2nc(Cc3ccccc3)[nH]c2c1`: the inhibition is 23.6%.
`O=C(O)C1CC=CCC1C(=O)NCCc1ccccc1` (configuration not stated): the inhibition is -8.8%.
As to `CCOc1ccc2[nH]c(=O)c(C(c3nnnn3CCOC)N3CCOCC3)cc2c1` (configuration not stated), the inhibition was 11.5%.
For `O=C(Nc1ccccc1N1CCCCC1)c1ccc2nccnc2c1`, the inhibition was 6.8%.
Turning to `CCOc1ccccc1C(=O)NCCCn1ccnc1`, the inhibition was 93.4% (active).
As to `O=C(CSc1nnc(-c2ccncc2)n1C1CCCCC1)Nc1ccccc1`, the inhibition is 45%.
Consider `CC(=O)c1cnc(SCCN2C(=O)c3ccccc3C2=O)nc1C`, for which the inhibition was 57.8% (active).
For the molecule `O=C(O)c1ccc(COc2c(F)c(F)cc(F)c2F)o1`, the inhibition was -3.2%.
`CC1CCN(CC(=O)c2c[nH]c3ccccc23)CC1`: the inhibition was 12.2%.
As to `C=CCn1c(SCC(=O)c2c(N)n(C)c(=O)n(C)c2=O)nc2sc(CC)cc2c1=O`, the inhibition was 1.3%.
As to `Cc1ccc(NC2(C#N)C(=O)Nc3ccccc32)cc1` (configuration not stated), the inhibition was 60.3% (active).
For `C/C(=N\NS(=O)(=O)c1cccc([N+](=O)[O-])c1)c1cc2ccccc2o1`, the inhibition is 8.6%.
As to `Cc1cc(C)c2c(c1)cc(C)c1nnc(SCC(=O)Nc3cc(C)on3)n12`, the inhibition was 12.6%.
For the molecule `COc1cc(C(=O)N2CCN(C/C=C/c3ccccc3)CC2)cc(OC)c1C`, the inhibition is 68.8% (active).
Consider `Cc1ccc(C)n1-c1ccncc1`, for which the inhibition is 56.5% (active).
Regarding `CCOP1(=O)C=C(C(C)(C)C)OC1c1ccc(F)cc1` (configuration not stated), the inhibition is 15.6%.
As for `O=C(NCc1ccco1)c1cnn2c(C(F)(F)F)cc(-c3ccco3)nc12`, the inhibition was 20.3%.
With `Cc1ccc(C2=CSC3=NS(=O)(=O)CCN23)cc1C`, the inhibition is 2.5%.
For `COc1ccccc1NC(=O)c1ccc(C)s1`, the inhibition was 36.8%.
In the case of `Cc1nc2ccccc2cc1OCc1ccc(F)cc1`, the inhibition was 17.6%.
With `Cc1cc(C(=O)OCC(=O)NCc2ccco2)c(C)n1-c1ccccc1`, the inhibition is 71.8% (active).
With `CCc1nnc(NC(=O)c2nc3nccc(C)n3n2)s1` the figure was 0.6%; with `Cc1cc(Br)ccc1NC(=O)C1CCCO1` (configuration not stated), 46.4%; with `Nc1nonc1-c1nc2ccccc2n1CCC(=O)O`, -2.5%.
On to `Cc1cc2c(cc1C)N(C(=O)CN1C(=O)c3ccccc3C1=O)C(C)(C)c1ssc(=S)c1-2`, for which the inhibition was 3.4%.
In the case of `CCc1c(-c2ccccc2)nc(N)c(C#N)c1-c1cccs1`, the inhibition is 2.8%.
Turning to `COc1ccc(N(CC(=O)NC(C)(C)C)C(=O)c2ccco2)cc1`, the inhibition was -6.7%.
Turning to `Cc1ccc2nc(SCc3nnc(-c4ccccc4[N+](=O)[O-])o3)c(C#N)cc2c1`, the inhibition is 17.1%.
For the molecule `CCCCOC(=O)Cn1c(=O)n(CC(=O)OCCCC)c2cc(C)ccc21`, the inhibition is 55.8% (active).
Under `O=C(O)c1cc2ccccc2c(=O)s1` stands 15.6%.
As to `Cc1cccc2cc(CN(Cc3nnnn3Cc3ccccc3)C3CCCC3)c(=O)[nH]c12`, the inhibition is 94.6% (active).
Consider `COc1ccc2c(c1)C(C)=CC(C)(C)N2C(=O)CNCc1ccc2c(c1)OCO2`, for which the inhibition is 84.8% (active).
Regarding `COCCn1c(C)cc(C(=O)CSc2ncnc3sc4c(c23)CCC4)c1C`, the inhibition is 57.5% (active).
`CC1(C)CC(=O)C=C(NC2CC(C)(C)NC(C)(C)C2)C1`: the inhibition is -1.1%.
In the case of `Cc1cc(NC(=O)c2cnn3cccnc23)n(-c2ccccc2)n1`, the inhibition was 25%.
In the case of `CN1/C(=C\C=C2\N=C(c3ccc(F)cc3)OC2=O)C(C)(C)c2ccccc21`, the inhibition is 45.9%.
Consider `COc1ccc(C(=O)Nc2nc(-c3ccc(S(=O)(=O)N4CCOCC4)cc3)cs2)cc1`, for which the inhibition was 14.6%.
As for `CSc1ccc(C#N)cc1NC(=O)c1cccc(Cl)c1`, the inhibition is 17.9%.
Regarding `CCC(C)NC(=O)CCCc1ccccc1` (configuration not stated), the inhibition is 58.1% (active).
For the molecule `O=C(Oc1ccccc1)c1ccc2nccnc2c1`, the inhibition was 20.3%.
Regarding `CCCOc1ccc(C2c3c(oc4cc(C)c(C)cc4c3=O)C(=O)N2CCCN2CCOCC2)cc1` (configuration not stated), the inhibition was 69.9% (active).
As to `Cc1noc(C)c1COC(=O)Cn1c(C)nc2ccccc21`, the inhibition is 17.3%.
As for `Nc1c(-c2ccc(F)cc2)cnc2ncnn12`, the inhibition is -14%.
Under `COc1ccc(-n2nnc3c(=O)n(CC(=O)N4CCC(Cc5ccccc5)CC4)cnc32)cc1` stands 4.8%; under `O=C1CCCN1CCCNc1ncnc2c1[nH]c1ccccc12`, 39%.
Take `CCOC(=O)c1ccn(-c2nc(-c3ccco3)cc(C(F)(F)F)n2)n1`: the inhibition was 9.7%.
For the molecule `COc1ccc(/C(N)=N/OC(=O)Oc2ccccc2)cc1`, the inhibition was 58.6% (active).
In the case of `Cc1oc(-c2cccc(Cl)c2)[n+]([O-])c1C`, the inhibition was -4.8%.
Regarding `CCC(=O)Nc1ccc(C(=O)CSc2nnc(CNc3ccc(Cl)cc3)o2)cc1OC`, the inhibition was 11%.
Under `O=C(CN1C(=O)NC2(CCCCC2)C1=O)NCCC1=CCCCC1` stands 8.2%; under `Cc1cc(C)c2nc(SCCC#N)nc(C)c2c1`, 53.5% (active).
Under `CCn1c(CNc2ccc(OC)cc2)nnc1SCC(=O)c1ccc(OC)cc1` stands 33.9%; under `O=C(N1CCOCC1)N(Cc1ccccc1)c1ccccn1`, 31.3%; under `C[C@H](NC(=O)OC(C)(C)C)c1nnc(SCC(=O)Nc2ccc(Br)cc2)o1`, 62.5% (active).
With `COC(C)(C)[C@]12CC(O)(C(C)C)ON1[C@H]1CCCCC1N2O` (some centres not stated), the inhibition was 7%.
In the case of `COCCNC(=S)c1ccc(OC)cc1`, the inhibition was 18%.
Consider `Cc1csc(OCC(=O)Nc2ccc(C)c(C)c2)n1`, for which the inhibition is 15.8%.
`COc1ccc(N2CCN(C(=O)CSc3nnc4ncccn34)CC2)cc1`: the inhibition is 29.2%.
Under `O=C(CS(=O)(=O)Cc1ccccc1)Nc1cccnc1` stands 6.9%; under `CCOC(=O)CNC(=O)CSc1nnc(COc2ccc(Cl)cc2)n1CC`, 14.7%.
As to `O=C(CSc1nnnn1C1CCCC1)Nc1ccc2c(c1)OCCO2`, the inhibition is 68.5% (active).
In the case of `COc1ccc(Cn2nnc3c(=O)[nH]c(C4CCN(C(=O)c5ccccc5Cl)CC4)nc32)cc1`, the inhibition is 57.2% (active).
With `COc1ccc(C(=O)CSc2nnc(COc3ccccc3)n2Cc2ccco2)cc1` the figure was 35%.
Regarding `CCCCCCn1c(SCC(=O)c2ccccc2)nc2c1c(=O)[nH]c(=O)n2C`, the inhibition was -16.1%.
Regarding `O=C(c1ccccc1)c1cccn1CC(=O)N1CCN(c2ccc(F)cc2)CC1`, the inhibition was 33.3%.
Turning to `O=C(CC1Oc2ccccc2NC1=O)NCCCN1CCN(Cc2ccccc2)CC1` (configuration not stated), the inhibition is -1.2%.
Regarding `COc1ccc2[nH]c(=O)c(-c3noc(-c4ccc(F)cc4)n3)cc2c1`, the inhibition is -20.6%.
`O=C(OCC(=O)c1cccs1)C1=COCCO1`: the inhibition was 2.6%.
For `COC(=O)CN1C(=O)C(O)=C(C(C)=O)C1c1ccc([N+](=O)[O-])cc1` (configuration not stated), the inhibition is -14.6%.
Take `CCOC(=O)c1cc(NC(=O)SCC(=O)O)c(C)nc1C`: the inhibition was 24.3%.
In the case of `O=C(CCCCCn1c(=O)[nH]c2ccccc2c1=O)NCCc1c[nH]c2ccccc12`, the inhibition is 71.7% (active).
Regarding `O=C(CN1C(=O)COc2ccccc21)Nc1ccc(F)cc1`, the inhibition was 33.4%.
Under `O=C(CN1CCN(C2CCCCC2)CC1)Nc1ccccc1N1CCCCC1` stands 1.2%; under `COc1nc(Oc2ccc(=O)n(C)n2)nc(N(C)C)n1`, -17.1%; under `COC(=O)Nc1ccc(S(=O)(=O)N2CCN(CCN3C(=O)C4C5C=CC(C5)C4C3=O)CC2)cc1` (configuration not stated), 5.6%.
As to `COc1ccc(-c2nnn(CC(=O)N(CCO)C(C(=O)NC3CCCC3)c3ccc(F)cc3)n2)cc1` (configuration not stated), the inhibition is 7.8%.
Regarding `COC(=O)c1cnn2c(C(F)(F)F)cc(-c3ccco3)nc12`, the inhibition is -9%.
Under `Fc1ccc(N2CCN(Cc3cnc(Oc4ccc(Br)cc4)s3)CC2)cc1` stands 2.8%.
With `N=c1c2c(-c3ccccc3)c(-c3ccccc3)oc2ncn1Cc1ccco1`, the inhibition was 19.1%.
On to `COCCOC(=O)C1=C(C)NC(=O)CC1c1cc2c(cc1Br)OCO2` (configuration not stated), for which the inhibition was 83.7% (active).
For the molecule `COC(=O)Cc1c(C)c2ccc(OCC(=O)NCc3ccc4c(c3)OCO4)cc2oc1=O`, the inhibition is 21.2%.
`Cc1ccccc1/[N+]([O-])=C/c1ccncc1`: the inhibition was 42.4%.
On to `CCCCc1c(O)nc2n(c1=O)CCS2`, for which the inhibition was -19.9%.
`O=C1Nc2ccc(Br)cc2/C1=N/N=C/C1=C(N2CCOCC2)C(=C\c2ccccc2)/CC1`: the inhibition is -1.8%.
With `COCCNC(=O)c1snc2ccc(Cl)cc12`, the inhibition is -5.7%.
With `Cn1c(=N)n(CC(O)c2ccccc2)c2ccccc21` (configuration not stated) the figure was -12.3%; with `c1coc(CNc2ncnc3ccccc23)c1`, -3.8%; with `CCOc1ccc2nc(SC(CC)C(=O)Nc3cc(C)on3)sc2c1` (configuration not stated), 0.6%.
With `CC(=O)Nc1ccc(S(=O)(=O)N2CCN(C3CCCCCCC3)CC2)cc1`, the inhibition is 25.7%.
As to `Cc1nc2ncnn2c(C)c1CCC(=O)N1CCN(C(=O)c2ccco2)CC1`, the inhibition was -9.1%.
As to `COc1cc(/C=C2/C(=O)ON=C2C)ccc1OCc1ccccc1F`, the inhibition is 17.5%.
For the molecule `FC(F)(F)c1cccc(Nc2ncnc3ccccc23)c1`, the inhibition was 44.1%.
With `CCOC(=O)N1CCN(c2c(NCCCN3CCCC(C)C3)c(=O)c2=O)CC1` (configuration not stated), the inhibition is 4.3%.
With `Cc1cccc(OCCCC(=O)Nc2ccc(S(=O)(=O)N3CCCC3)cc2)c1` the figure was 50.1% (active).
Consider `N#CC1=C(N)N(c2ccc(F)cc2)C(=O)C1`, for which the inhibition is -22.3%.
Under `COc1ccc(-c2n[nH]c(C)c2-c2ccc(OC)c(OC)c2)c(O)c1` stands 98.5% (active); under `O=C(Nc1cccc2cccnc12)c1cccc(N2C(=O)CCC2=O)c1`, 22.2%.
